PubChem BioAssay
“And” between values parts separate entries of the source, which are not always exact repeats. Equal values may be shown once. Inconclusive results are not listed. The source made the active and inactive calls. Unless noted, the rule behind the calls is not given here.

Experiments:
[1] = tested on: Neuropilin-2 / VEGF-C interaction (human); assay: small molecules blocking Neuropilin-2/VEGF-C interaction – biochemical, microplate binding format, z-score (AID 743281); details: microplate NRP2/VEGF-C binding assay; stronger effect = lower value
[2] = compounds altering viability of human ES cells (AID 493140); details: human embryonic stem cell survival screen; stronger effect = higher value;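 note: cells exposed to compounds for four days before counting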
[3] = viability loss in pontine glioma line – cell-based, JHH-DIPG-1, MIPE4.0, CellTiter-Glo, qHTS, dose response (AID 1347062; cut-off not given, nearly all actives have AC50 up to about 27 µM;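 for AC50: cells exposed to compound for two days before readout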); details: JHH-DIPG-1 viability, CellTiter-Glo ATP luminescence
[4] = viability loss in pontine glioma line – cell-based, SU-DIPG-XXV, MIPE5.0, CellTiter-Glo, qHTS, dose response (AID 1347065; cut-off not given, nearly all actives have AC50 up to about 26 µM;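 note: cells exposed to compound for 48 hours before ATP readout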); details: CellTiter-Glo ATP luminescence
[5] = growth inhibition of DIPG cells – cell-based, MIPE4.0 library, CellTiter-Glo luminescence, qHTS (AID 1347066; cut-off not given, nearly all actives have AC50 up to about 30 µM;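 note: cells exposed to compound for 48 hours before readout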); details: SU-DIPG-VI viability, CellTiter-Glo ATP luminescence
[6] = JHH-DIPG-1 glioma cell viability, MIPE5.0 library, CellTiter-Glo luminescence, qHTS (AID 1347067; cut-off not given, nearly all actives have AC50 up to about 26 µM;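 note: cells exposed to compound for 48 hours before readout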); details: JHH-DIPG-1 glioma viability, CellTiter-Glo ATP luminescence
[7] = biological target: NAD(+) hydrolase SARM1 (Homo sapiens) (UniProt Q6SZW1); assay: blocking NAD cleavage by SARM1 SAM-TIR – cell lysate, NAD-Glo luminescence (AID 1508614;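 active = compound whose remaining NAD level is above about 45 nM, limit read from the data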;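 note: higher remaining NAD means stronger inhibition of SARM1 NADase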); details: SAM-TIR HEK293T lysate NADase, at 1 µM, stronger effect = higher value
Sequence of NAD(+) hydrolase SARM1 (Homo sapiens) (Q6SZW1 whole entry, looked up): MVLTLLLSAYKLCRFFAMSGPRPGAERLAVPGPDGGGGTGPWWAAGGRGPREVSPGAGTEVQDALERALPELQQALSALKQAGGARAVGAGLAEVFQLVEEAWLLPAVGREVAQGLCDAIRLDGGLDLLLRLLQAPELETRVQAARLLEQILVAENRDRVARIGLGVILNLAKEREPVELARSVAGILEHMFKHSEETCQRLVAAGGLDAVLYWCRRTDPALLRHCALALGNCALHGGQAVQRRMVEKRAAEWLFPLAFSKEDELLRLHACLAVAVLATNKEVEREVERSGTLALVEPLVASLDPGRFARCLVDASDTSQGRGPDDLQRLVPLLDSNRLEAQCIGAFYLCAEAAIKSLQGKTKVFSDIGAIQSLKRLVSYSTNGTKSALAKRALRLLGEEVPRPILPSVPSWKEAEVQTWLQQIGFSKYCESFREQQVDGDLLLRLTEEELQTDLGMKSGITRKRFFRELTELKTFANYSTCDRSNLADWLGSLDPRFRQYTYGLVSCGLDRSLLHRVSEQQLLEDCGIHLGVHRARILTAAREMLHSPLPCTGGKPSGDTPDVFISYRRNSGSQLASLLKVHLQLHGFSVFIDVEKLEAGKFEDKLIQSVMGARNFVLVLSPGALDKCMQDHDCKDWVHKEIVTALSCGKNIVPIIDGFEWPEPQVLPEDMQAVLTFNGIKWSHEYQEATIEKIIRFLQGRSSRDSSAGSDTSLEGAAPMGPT

[8] = galactose survival enhancers in mitochondrial complex I cybrids – cell-based, galactose medium, ATP luminescence, primary screen (AID 1645843;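 active = z-score of at least 1.8 in each of two replicates, scored against plate mean and spread of sample wells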;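 note: positive z means more ATP and so rescue of galactose-driven cybrid death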); details: complex I mutant cybrid cells, 72 h, stronger effect = higher value
R275C/beta4 = assay: BK channel mutant inhibitors and activators – cell-based, U2OS BacMam, thallium flux, beta subunits, selectivity assay, profiling panel (AID 1259406;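 active = thallium flux through the channel raised or lowered by more than 3 SD from vehicle-only wells, actives on both sides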;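 note: initial slope of Thallos dye fluorescence rise after thallium is added; log ratio against the mean of 0.3% DMSO vehicle wells on the same plate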); details: U2OS BacMam BK variants, at 30 µM
R275C/Slo1WT/beta2 = assay: as above; details: U2OS BacMam BK variants, at 30 µM
[9] = compounds altering circadian rhythm period length – cell-based, LOPAC library, luminescence reporter (AID 2774); details: circadian reporter cells, at 7 µM, actives lie on both sides;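 note: values are relative to mean of DMSO wells on each plate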
[10] = blockers of polyQ-driven CASP3 activation – cell-based (AID 1583); details: polyglutamine-induced caspase-3 activation, cell assay; stronger effect = higher value;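 tested at 10 µM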
[11] = yeast 75Q aggregation reduction – 75Q-TubU reporter (AID 1593); details: Yeast 75Q polyglutamine aggregation reporter
[12] = blockers of cytochrome c efflux from mitochondria – biochemical, purified mitochondria (AID 1603); details: stronger effect = lower value;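 note: mouse liver mitochondria challenged with calcium chloride; signal normalized to the plate average as 100%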
[13] = polyglutamine aggregate formation blockers (AID 1604); details: polyglutamine-induced protein aggregation inhibition assay; stronger effect = higher value; tested at 2.5 µM
[14] = glutamate transport activators, MN-1 cells, MN-1 cell line (AID 1612); details: MN-1 motor neuron cells, stronger effect = higher value;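 note: tested at 1 µM final; 0% = mean of DMSO vehicle wells on each plate; positive means more glutamate uptake than control and negative means less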
[15] = 75Q-TubH aggregate inhibition, S. cerevisiae, yeast (AID 1616); details: S. cerevisiae 75Q-TubH polyglutamine aggregation suppression; stronger effect = higher value
[16] = tested on: Hepatitis C virus NS3 helicase; assay: blockers of NS3h binding to ssDNA – biochemical, fluorescence polarization, LOPAC1280 library, primary screen (AID 687035; in the data active = inhibition above about 37%); details: Purified HCV NS3 helicase, Cy5-dT15 ssDNA binding fluorescence polarization; stronger effect = higher value; concentration not given here
[17] = compounds altering Cy5-DNA-NS3h complex signal – biochemical, LOPAC1280, artefact control for HCV NS3 helicase inhibitor project (AID 687037); details: Cy5-DNA-NS3h complex fluorescence interference counterscreen
[18] = blockers of cellular phospholipid synthesis – cell-based, LOPAC library, screen 4, primary screen (AID 1347384); details: animal cells, phospholipid biosynthesis inhibition screen; at 10 µM

## O=C(O[C@@H]1Cc2c(O)cc(O)cc2O[C@@H]1c1cc(O)c(O)c(O)c1)c1cc(O)c(O)c(O)c1
[1]
  z-score: 2.31 (inactive)

## C[C@H](CCC(=O)O)[C@H]1CC[C@H]2[C@@H]3[C@@H](O)C[C@@H]4C[C@H](O)CC[C@]4(C)[C@H]3CC[C@]12C
[2]
  survival: 4.92 (inactive)
[3]
  AC50: 20.9 µM (active)
[4]
  outcome: inactive
[5]
  outcome: inactive
[6]
  outcome: inactive
[7]
  remaining NAD: 10 nM (inactive)
[8]
  z-score: -0.425 (inactive)
R275C/beta4
  log fold change Tl+ flux: -0.0188 (inactive)
R275C/Slo1WT/beta2
  log fold change Tl+ flux: -0.0131 (inactive)

## CC1(C)SC2C(NC(=O)COc3ccccc3)C(=O)N2C1C(=O)O (stereo not given)
[8]
  z-score: 1.5 (inactive)
R275C/beta4
  log fold change Tl+ flux: 0.0174 (inactive)
R275C/Slo1WT/beta2
  log fold change Tl+ flux: 0.0607 (inactive)

## CCCCC(=O)O[C@H]1CC[C@H]2[C@@H]3CCc4cc(O)ccc4[C@H]3CC[C@]12C
[7]
  remaining NAD: 10 nM (inactive)
[8]
  z-score: -1.51 (inactive)
R275C/beta4
  log fold change Tl+ flux: -0.0402 (inactive)
R275C/Slo1WT/beta2
  log fold change Tl+ flux: 0.00597 (inactive)

## CCN1CCN(C(=O)N[C@@H](C(=O)N[C@@H]2C(=O)N3[C@@H]2SC(C)(C)[C@@H]3C(=O)O)c2ccccc2)C(=O)C1=O
[2]
  survival: 1.83 (inactive)
[7]
  remaining NAD: 10 nM (inactive)
[8]
  z-score: 0.5 (inactive) and 0.93 (inactive)
R275C/beta4
  log fold change Tl+ flux: 0.0304 (inactive)
R275C/Slo1WT/beta2
  log fold change Tl+ flux: 0.0399 (inactive)

## CC(C)[N+]1(C)C2CCC1CC(OC(=O)C(CO)c1ccccc1)C2 (stereo not given)
[2]
  survival: 16.6 (inactive)
[5]
  outcome: inactive
[8]
  z-score: 0.14 (inactive) and 0.88 (inactive)
R275C/beta4
  log fold change Tl+ flux: 0.0153 (inactive)
R275C/Slo1WT/beta2
  log fold change Tl+ flux: -0.0119 (inactive)

## CN1CCN(CC/C=C2/c3ccccc3Sc3ccc(S(=O)(=O)N(C)C)cc32)CC1
[9]
  period change: 0.09 h (inactive)
[7]
  remaining NAD: 10 nM (inactive)

## COc1ccc2c3c1O[C@H]1C[C@@H](O)C=C[C@@]31CCN(C)C2
[10]
  inhibition: -3.14%
[11]
  score: 1.34
[12]
  cytochrome c release ratio: 0.63
[13]
  inhibition of aggregation: 91.6%
[14]
  glutamate uptake change: 5.19%
[15]
  aggregation suppression score: 1.04
[2]
  survival: 11.9 (inactive)
[1]
  z-score: 0.00606 (inactive)
[3]
  outcome: inactive
[5]
  outcome: inactive
[7]
  remaining NAD: 10 nM (inactive)
[8]
  z-score: 0.28 (inactive) and 0.575 (inactive)

## COc1ccc(-c2oc3c(CC=C(C)C)c(O[C@@H]4O[C@H](CO)[C@@H](O)[C@H](O)[C@H]4O)cc(O)c3c(=O)c2O[C@@H]2O[C@@H](C)[C@H](O)[C@@H](O)[C@H]2O)cc1
[1]
  z-score: 0.976 (inactive)
R275C/beta4
  log fold change Tl+ flux: -0.0348 (inactive)
R275C/Slo1WT/beta2
  log fold change Tl+ flux: 0.0155 (inactive)

## CN(C)CCC(c1ccc(Cl)cc1)c1ccccn1 (stereo not given)
[10]
  inhibition: -45.4%
[11]
  score: 1.36
[12]
  cytochrome c release ratio: 0.61
[13]
  inhibition of aggregation: -12.5%
[14]
  glutamate uptake change: -7.91%
[15]
  aggregation suppression score: 1.27
[9]
  period change: -0.5 h (inactive)
[2]
  survival: 24.1 (inactive)
[16]
  inhibition: -6% (inactive)
[17]
  fluorescence ratio (interference): 0.9 (inactive)
[1]
  z-score: 0.208 (inactive)
[18]
  outcome: inactive
[7]
  remaining NAD: 10 nM (inactive)
R275C/beta4
  log fold change Tl+ flux: 0.0326 (inactive)
R275C/Slo1WT/beta2
  log fold change Tl+ flux: 0.0403 (inactive)

## C=CC1=C(C(=O)O)N2C(=O)[C@@H](NC(=O)/C(=N\O)c3csc(N)n3)[C@H]2SC1 (stereo in doubt)
[1]
  outcome: inactive
[3]
  outcome: inactive
[5]
  outcome: inactive
[7]
  remaining NAD: 10 nM (inactive)

## CC(=O)OCC(=O)[C@@]1(O)CC[C@H]2[C@@H]3CCC4=CC(=O)CC[C@]4(C)[C@H]3[C@@H](O)C[C@@]21C
[7]
  remaining NAD: 10 nM (inactive)
[8]
  z-score: -0.03 (inactive) and 0.39 (inactive)
R275C/beta4
  log fold change Tl+ flux: -0.0187 (inactive)
R275C/Slo1WT/beta2
  log fold change Tl+ flux: -0.0133 (inactive)

## CNCCC=C1c2ccccc2CCc2ccccc21
[10]
  inhibition: 16.9%
[11]
  score: 1.22
[12]
  cytochrome c release ratio: 0.98
[13]
  inhibition of aggregation: 72.7%
[14]
  glutamate uptake change: 13.8%
[15]
  aggregation suppression score: 1.32
[9]
  period change: 0.025 h (inactive)
[2]
  survival: 3.42 (inactive)
[16]
  inhibition: -5% (inactive)
[17]
  fluorescence ratio (interference): 1 (inactive)
[18]
  outcome: inactive
[7]
  remaining NAD: 10 nM (inactive)
[8]
  z-score: -1.28 (inactive) and -1.35 (inactive)
R275C/beta4
  log fold change Tl+ flux: 0.121 (inactive)
R275C/Slo1WT/beta2
  log fold change Tl+ flux: -0.0571 (inactive)

## CCCC1O[C@@H]2C[C@H]3[C@@H]4CCC5=CC(=O)C=C[C@]5(C)[C@H]4[C@@H](O)C[C@]3(C)[C@]2(C(=O)CO)O1 (stereo not given in full)
[9]
  period change: -0.26 h (inactive)
[2]
  survival: 0.833 (inactive)
[16]
  inhibition: -5% (inactive)
[17]
  fluorescence ratio (interference): 0.9 (inactive)
[18]
  outcome: inactive
[7]
  remaining NAD: 10 nM (inactive)
R275C/beta4
  log fold change Tl+ flux: 0.1 (inactive)
R275C/Slo1WT/beta2
  log fold change Tl+ flux: -0.0145 (inactive)
